Screening results deposited in PubChem BioAssay by National Center for Advancing Translational Sciences (NCATS).
In the library only some 10% were active in any assay of this set; here they are far more common.
BAZ2B block = blocks human BAZ2B; 4.4% of 360,000 active; AID 504333; Q9UIF8; AlphaScreen BAZ2B-H3K14Ac peptide displacement; Potency, µM (titrated, usually from 114 µM), usual class: inhibitors; note: nearly all actives have a fitted effect of over 60% in size
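BAZ2B (50 nM) with biotin-H3(5-23)K14Ac peptide (50 nM) in PBS pH 7.4, 0.01% Tween-20, preformed 30 min, then compound 30 min at room temperature; top concentration 110uM. AlphaScreen streptavidin donor/nickel chelate acceptor beads (10 ug/mL final), 20 min dark, signal read.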
GLS inh = glutaminase GLS (human) inhibition; O94925; Potency, µM (titrated, usually from 45.5 µM), actives largely listed as inhibitors; GLS enzymatic activity, qHTS titration; 0.21% of 410,000 active; AID 624170
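Human kidney-isoform GLS in 45 mM KH2PO4 pH 8.2, 0.02% Tween-20, with compound, started with 1mM L-Glutamine (added stock). Glutamate oxidase/HRP/Amplex red coupled fluorescence read at start and after 30 min at RT.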
JMJD2A Tudor = blocks the human JMJD2A Tudor domain | O75164 | AlphaScreen JMJD2A-Tudor / H3K4me3 peptide binding | Potency, µM (doses to about 114 µM), usual class: inhibitors | 4.4% of 390,000 active | AID 504339; note: nearly all actives have a fitted effect of over 50% in size
L3MBTL1 inh = L3MBTL1 (human) inhibition; AlphaScreen L3MBTL1–H3K9me1 peptide binding; Potency, µM (titrated, usually from 57.1 µM), hits mostly inhibitors; 0.66% of 230,000 active; AID 485360; note: nearly all actives have a fitted effect of over 60% in size
Target sequence (Q9Y468 whole entry, looked up): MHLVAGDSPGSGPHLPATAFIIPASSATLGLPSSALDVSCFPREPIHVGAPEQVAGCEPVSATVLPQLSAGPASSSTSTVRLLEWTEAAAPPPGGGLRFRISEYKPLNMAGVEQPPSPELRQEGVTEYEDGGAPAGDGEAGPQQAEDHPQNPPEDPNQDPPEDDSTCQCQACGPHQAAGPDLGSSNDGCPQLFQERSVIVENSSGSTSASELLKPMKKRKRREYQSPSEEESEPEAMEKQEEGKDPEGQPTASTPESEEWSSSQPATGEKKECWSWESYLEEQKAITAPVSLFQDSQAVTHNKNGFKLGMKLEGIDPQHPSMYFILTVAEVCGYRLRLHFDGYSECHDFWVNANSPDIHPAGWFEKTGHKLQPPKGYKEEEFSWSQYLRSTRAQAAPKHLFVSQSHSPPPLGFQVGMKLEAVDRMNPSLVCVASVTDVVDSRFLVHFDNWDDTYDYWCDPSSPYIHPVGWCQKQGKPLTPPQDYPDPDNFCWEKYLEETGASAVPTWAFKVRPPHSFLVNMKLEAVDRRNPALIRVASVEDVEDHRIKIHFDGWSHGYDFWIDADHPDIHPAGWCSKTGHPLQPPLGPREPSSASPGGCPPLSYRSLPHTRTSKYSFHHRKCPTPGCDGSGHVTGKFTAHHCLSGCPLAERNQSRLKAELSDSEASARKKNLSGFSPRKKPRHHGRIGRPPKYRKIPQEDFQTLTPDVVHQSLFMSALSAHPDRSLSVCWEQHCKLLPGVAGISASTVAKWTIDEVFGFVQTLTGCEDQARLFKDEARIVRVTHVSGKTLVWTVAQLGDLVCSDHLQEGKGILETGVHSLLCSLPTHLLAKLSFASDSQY
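AlphaScreen proximity signal between nickel-chelate acceptor and streptavidin donor beads (final 10 ug/mL) reports binding of 50 nM L3MBTL1 to 75 nM biotin-H3 K9me1 peptide; complex incubated with compounds 30 min at room temperature; cefsulodin titration as control.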
HP1b binding inh = HP1-beta chromodomain-methylated histone interaction inhibition | AID 540317 | P83916 | AlphaScreen HP1-beta / biotin-H3K9me3 peptide binding | Potency, µM (highest dose often 114 µM), hits mostly inhibitors | 0.56% of 390,000 active; note: nearly all actives have a fitted effect of over 70% in size
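Compound inhibition of the preformed complex between 50 nM HP1-beta and 50 nM biotinylated H3K9me3 peptide was read by AlphaScreen. Buffer was PBS pH 7.4 with 0.01% Tween-20. Incubations ran 30 min at room temperature, with 10 ug/mL donor/acceptor beads.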
G9a inh = inhibitors of human histone lysine methyltransferase G9a. G9a H3K9 monomethylation, AlphaScreen, 2 h. Potency, µM (titrated, usually from 102 µM), hits mostly inhibitors. 8.8% of 350,000 active; note: nearly all actives have a fitted effect of over 75% in size
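Signal arises when biotinylated H3K9 peptide, once monomethylated, bridges streptavidin donor and antibody-captured acceptor beads. Enzyme at 20 nM was preincubated 15 min with test compounds; peptide 500 nM and SAM 20 uM then reacted for 2 h.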
Hits are given with their value; . = inactive; ? = inconclusive; / = not tested or not shown; [ ] = another dose, or the depositor's remark. Calls come from the whole dose curve; as a rule, active = well fitted curve in the direction sought with a large enough effect; inconclusive = small, poorly fitted or top-dose-only effect, or another doubt; inactive = no such curve, though single readings can be large; an effect the other way counts as inactive or inconclusive.

SMILES | BAZ2B block | GLS inh | JMJD2A Tudor | L3MBTL1 inh | HP1b binding inh | G9a inh
O=C(CCN1C(=O)/C(=C/c2ccccc2)SC1=S)N1CCCCCC1 | . | . | . | / | . | .
NC(C(=O)O)c1ccc(P(=O)(O)O)cc1 (stereo not given) | / | / | / | / | / | .
CC(C)CCn1nnnc1CN1CCN(C(=O)c2ccco2)CC1 | . | . | ? | / | . | 50.1µM
CCNS(=O)(=O)c1ccc(NC(=O)c2ccccc2SCCOC)cc1 | . | . | . | . | . | 16µM
Cc1ccc(S(=O)(=O)NC(C)(C)CN2CCC(Cc3ccccc3)CC2)cc1 | 56µM | . | 40µM | . | . | 7.9µM
Cc1cccc(C(=O)NC(=S)N2CCN(C)CC2)c1 | . | . | . | . | . | 79.4µM
COc1cc([N+](=O)[O-])ccc1NC(=S)Nc1cccc(C(=O)O)c1 | . | . | . | . | . | 10µM
Cc1cccc(-n2nc3c(c2NC(=O)c2ccc(Br)o2)CSC3)c1 | . | . | . | / | . | 40µM
COC(=O)C1CCN(C(=O)COC(=O)c2ccc(OC)c(S(=O)(=O)N3CCCc4ccccc43)c2)CC1 | . | . | . | . | . | 79µM
O=C(CN1C(=O)CCSc2ccc(S(=O)(=O)N3CCOCC3)cc21)Nc1ccccc1Cl | ? | . | . | / | . | .
Cc1nc2ccc(NC(=S)NCCCO)cc2nc1C | . | . | . | . | 79µM | 28µM
CCOc1ccc(CNC(=O)c2ccc3c(c2)c(C)c(C)n3Cc2ccc(Cl)cc2)cc1 | . | . | . | / | . | .
C=CCNc1nnc(Cc2ccc(C(C)C)cc2)c(=O)[nH]1 | ? | . | 56µM | / | . | .
Clc1ccc(CO/N=C2\CCCc3nonc32)cc1 | . | ? | 71µM | . | . | .
CCc1cccc(C)c1NC(=O)Cn1cc2c(n1)CCCCC2 | . | . | . | / | . | .
COc1ccc(NCC(=O)Nc2ccc(Cl)cc2C)c(OC)c1 | 50µM | . | 50µM | . | ? | 1.4µM
CCc1ccc2oc(C(=O)Nc3ccccc3OC)cc(=O)c2c1 | . | . | . | / | . | .
CCOC(=O)c1ccc(NC(=O)C(CC)Sc2nc3ncccc3[nH]2)cc1 (stereo not given) | . | . | . | / | . | ?
O=C(O)C1=C[C@@H](c2ccccc2)C[C@@H](OCCCCO)O1 | / | . | . | / | . | /
COC(=O)/C(=N\Nc1ccc(Cl)cc1)Sc1nnc(-c2ccc(OC)cc2)n1C | . | . | ? | . | . | 3.2µM
CCCC(C)C(=O)Nc1nc(C)c(-c2csc(Nc3cc(OC)ccc3OC)n2)s1 (stereo not given) | ? | . | ? | . | . | 14µM
Cc1oc(-c2cccc(Cl)c2)nc1CS(=O)(=O)CC(=O)NC1CC1 | . | . | . | / | . | 50.1µM
COc1ccc(-c2nc(C#N)c(N3CCCCCC3)o2)cc1 | 28µM | . | ? | ? | . | ?
COc1ccc2c(c1)OC(C)(C)C(c1ccccc1)C2c1ccc(OCCN2CCCC2)cc1 (stereo not given) | / | . | / | / | / | ?
O=C(CSc1ccc(-c2ccco2)nn1)c1cccc([N+](=O)[O-])c1 | . | . | ? | . | . | 10µM
SMILES | BAZ2B block | GLS inh | JMJD2A Tudor | L3MBTL1 inh | HP1b binding inh | G9a inh
COc1cccc(CNC(=O)Cn2c(=O)ccc3cc(S(=O)(=O)N4CCC(C)CC4)ccc32)c1 | . | . | . | / | . | .
O=C(CN1C(=O)/C(=C2/SC(=S)N(CCS(=O)(=O)O)C2=O)c2ccccc21)Nc1cccc(Br)c1 | / | . | 44.7µM | . | 50.1µM | /
COc1ccc(CNc2nc3c(-c4cccc(C)c4)nnn3c3ccccc23)cc1 | . | . | . | / | . | .
COc1ccc(NC(=O)c2cnc[nH]2)cc1 | . | . | . | / | . | .
COc1ccccc1NC(=O)c1cc2c([nH]c1=O)CC(C)(C)CC2=O | . | . | . | / | . | .
CCOC(=O)N1CCN(C(=O)c2ccc(CSc3ccc(Cl)cc3)cc2)CC1 | . | . | 44.7µM | .[11.4 µM] | . | .
Cc1ccc(CNC(=O)CSc2ncn[nH]2)cc1 | . | . | . | / | . | .
